From PubChem BioAssay AID1159580 (chemical genetic matrix, 2015)
The whole screen tested about 5,500 compounds, of which about 2,000 (36%) were called active. About 18% were inconclusive and are not listed. Cut-off read from the data, not from the text of the source: active = normalized growth mostly below about 0.91 (no sharp cut-off); inconclusive = no clear call, values can overlap the other calls; inactive = mostly above about 0.92. Some of the results follow.

Assay: chemical genetic growth profiling, strain panel (AID 1159580);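 note: tested at 20 µM; growth read once vehicle control cultures reached saturation at 30 °C; 1 = growth at the plate median or of vehicle wells; lower values mean less growth of the strain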
Settings: S. cerevisiae deletion strains, growth OD

Measured: normalized growth

Cc1cc(OCOc2ccc(Cl)c(C)c2)ccc1Cl
inactive: locus YAL013W, strain DEP1, active compounds read low 0.984 | locus YBR229C, strain ROT2, active compounds read low 0.988 | locus YCL061C, strain MRC1, active compounds read low 1.03 | locus YDL101C, strain DUN1, active compounds read low 1.05 | locus YDL134C, strain PPH21, active compounds read low 0.995 | locus YDR150W, strain NUM1, active compounds read low 0.997 | locus YEL061C, strain CIN8, active compounds read low 0.992 | locus YGR078C, strain PAC10, active compounds read low 1.01 | locus YGR229C, strain SMI1, active compounds read low 0.999 | locus YHR030C, strain SLT2, active compounds read low 0.814 | locus YHR087W, strain rtc3, active compounds read low 0.955 | locus YJR043C, strain POL32, active compounds read low 1.03 | locus YJR075W, strain HOC1, active compounds read low 1.02 | locus YKL190W, strain CNB1, active compounds read low 0.966 | locus YLR039C, strain RIC1, active compounds read low 1.11 | locus YLR058C, strain SHM2 (second series), active compounds read low 0.989 | locus YLR085C, strain ARP6, active compounds read low 0.973 | locus YLR262C, strain YPT6, active compounds read low 0.99 | locus YML094W, strain GIM5, active compounds read low 0.982 | locus YMR219W, strain ESC1, active compounds read low 0.991 | locus YMR263W, strain SAP30, active compounds read low 0.927 | locus YMR307W, strain GAS1, active compounds read low 0.834 | locus YNL153C, strain GIM3, active compounds read low 1.01 | locus YNL298W, strain CLA4 (second series), active compounds read low 1.04 | locus YNL322C, strain KRE1, active compounds read low 0.982 | locus YNR030W, strain Alg12, active compounds read low 0.97 | locus YOL006C, strain TOP1, active compounds read low 0.916 | locus YPL055C, strain LGE1, active compounds read low 0.975 | locus YPL241C, strain CIN2, active compounds read low 1 | locus YPR135W, strain CTF4, active compounds read low 0.999
